Measurements as given in PubChem BioAssay (Tox21).
Inconclusive results are not listed. Active and inactive are the calls of the source. Unless noted, calls come from the whole dose curve; as a rule, active = well fitted curve in the direction sought with a large enough effect in the repeat runs; inconclusive = weak or mixed curves; inactive = no such curve, though single readings can be large; an effect the other way counts as inactive or inconclusive.

Assays:
[1] = qHTS assay to identify aromatase inhibitors - cell viability counter screen (AID 743084);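 note: cells stimulated with testosterone during compound exposure; nearly all actives have a fitted effect of over 55% in size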
[2] = target: Aryl hydrocarbon receptor (Homo sapiens) (UniProt P35869); test: qHTS assay to identify small molecule that activate the aryl hydrocarbon receptor (AhR) signaling pathway (AID 743085);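 note: HG2L7.5c1 human HepG2 liver cells with stably integrated DRE-driven firefly reporter; series mostly up to about 70 µM; nearly all actives have a fitted effect of over 15% in size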
Sequence of Aryl hydrocarbon receptor (Homo sapiens) (P35869 whole entry, looked up): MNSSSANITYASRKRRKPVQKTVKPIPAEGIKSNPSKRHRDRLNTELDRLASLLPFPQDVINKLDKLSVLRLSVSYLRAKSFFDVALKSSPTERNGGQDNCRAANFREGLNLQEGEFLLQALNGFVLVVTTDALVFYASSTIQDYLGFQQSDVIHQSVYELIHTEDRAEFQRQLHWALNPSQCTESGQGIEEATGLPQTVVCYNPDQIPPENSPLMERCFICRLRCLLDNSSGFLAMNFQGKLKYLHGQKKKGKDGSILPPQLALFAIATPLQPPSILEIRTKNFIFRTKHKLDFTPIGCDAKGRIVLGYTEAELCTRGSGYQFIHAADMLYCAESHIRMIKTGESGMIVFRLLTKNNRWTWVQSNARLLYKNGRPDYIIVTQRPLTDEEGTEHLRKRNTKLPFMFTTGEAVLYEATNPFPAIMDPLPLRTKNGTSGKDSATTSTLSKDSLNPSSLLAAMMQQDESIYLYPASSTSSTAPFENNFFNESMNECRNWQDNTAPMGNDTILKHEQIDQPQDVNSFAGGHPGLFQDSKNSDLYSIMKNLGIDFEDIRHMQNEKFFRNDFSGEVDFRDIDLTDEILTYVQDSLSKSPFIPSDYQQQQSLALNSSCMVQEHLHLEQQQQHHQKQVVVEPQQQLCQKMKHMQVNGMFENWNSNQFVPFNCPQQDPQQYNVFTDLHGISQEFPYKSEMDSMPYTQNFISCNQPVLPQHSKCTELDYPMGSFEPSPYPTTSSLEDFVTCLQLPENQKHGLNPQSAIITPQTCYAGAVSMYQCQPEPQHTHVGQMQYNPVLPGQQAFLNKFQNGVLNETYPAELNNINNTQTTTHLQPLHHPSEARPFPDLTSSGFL
Procedure, shortened: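 Luminescence (ONE-Glo) from a dioxin-responsive-element luciferase reporter in HG2L7.5c1 HepG2 cells after 24 hr compound exposure at 37C; viability measured by CellTiter-Fluor fluorescence beforehand.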

[3] = qHTS assay to identify small molecule that activate the aryl hydrocarbon receptor (AhR) signaling pathway - cell viability counter screen (AID 743086);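 note: HepG2 liver cells carrying the AhR DRE luciferase reporter; series mostly up to about 70 µM; nearly all actives have a fitted effect of over 45% in size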
Procedure, shortened: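 HepG2-AhR-luc (HG2L7.5c1) cells, 4000/well, treated 24 h at 37 C with compound; viability measured as CellTiter-Fluor fluorescence after 30 min in the same wells as the luciferase read.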

[4] = qHTS assay to identify small molecule antagonists of the peroxisome proliferator-activated receptor gamma (PPARg) signaling pathway - cell viability counter screen (AID 743194); conditions: Potency: co-treated with 50 nM rosiglitazone; note: nearly all actives have a fitted effect of over 55% in size
Procedure, shortened: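 Cytotoxicity counter screen in PPARg-bla HEK293H cells, same wells as reporter assay. Compounds plus 50 nM rosiglitazone (final) for 17 h at 37 C, then viability read by CellTiter-Glo luminescence.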

[5] = qHTS assay for small molecule agonists of the antioxidant response element (ARE) signaling pathway (AID 743202; active = well fitted activation curve with a large enough effect in the signal ratio in the repeat runs, not every such curve was filed as active; the % refers to the signal ratio)
Procedure, shortened: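 Agonist mode reporter screen: HepG2 cells with ARE-controlled beta-lactamase are incubated with test compounds for 16 h at 37 C, and beta-lactamase activity is measured as fluorescence of cleaved B/G FRET substrate.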

[6] = qHTS assay for small molecule agonists of the antioxidant response element (ARE) signaling pathway - cell viability counter screen (AID 743203; calls by dose curve; note: nearly all actives have a fitted effect of over 55% in size)
Procedure, shortened: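 Following 16 hrs of compound treatment at 37C, HepG2 cells with an ARE-controlled beta-lactamase gene were lysed with CellTiter-Glo. Luminescence was read after 30 min at room temperature.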

[7] = qHTS assay for small molecule activators of the heat shock response signaling pathway - cell viability counter screen (AID 743209); note: nearly all actives have a fitted effect of over 50% in size
Procedure, shortened: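 Readout: CellTiter-Glo luminescence, 30 min at room temperature. System: HSE-bla HeLa cells, 1500/well, plated overnight. Treatment: compounds in DMSO, 5 h at 37 C.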

[8] = qHTS assay for small molecule activators of the heat shock response signaling pathway (AID 743210; active = well fitted activation curve with a large enough effect in the signal ratio in the repeat runs, with a control signal flat, not every such curve was filed as active; the % refers to the signal ratio;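 note: HeLa cells with beta-lactamase reporter driven by heat shock elements; series mostly up to about 63 µM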)
Procedure, shortened: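 Quantitative high-throughput format using an engineered HeLa line in which heat shock response elements drive beta-lactamase; after 5 h with compound, cells received a B/G FRET substrate and fluorescence was read.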

[9] = target: Peroxisome proliferator-activated receptor gamma (Homo sapiens) (UniProt P37231); test: qHTS assay to identify small molecule antagonists of the peroxisome proliferator-activated receptor gamma (PPARg) signaling pathway (AID 743191; calls by dose curve; note: series mostly up to about 63 µM; nearly all actives have a fitted effect of over 30% in size)
Sequence of Peroxisome proliferator-activated receptor gamma (Homo sapiens) (P37231 whole entry, looked up): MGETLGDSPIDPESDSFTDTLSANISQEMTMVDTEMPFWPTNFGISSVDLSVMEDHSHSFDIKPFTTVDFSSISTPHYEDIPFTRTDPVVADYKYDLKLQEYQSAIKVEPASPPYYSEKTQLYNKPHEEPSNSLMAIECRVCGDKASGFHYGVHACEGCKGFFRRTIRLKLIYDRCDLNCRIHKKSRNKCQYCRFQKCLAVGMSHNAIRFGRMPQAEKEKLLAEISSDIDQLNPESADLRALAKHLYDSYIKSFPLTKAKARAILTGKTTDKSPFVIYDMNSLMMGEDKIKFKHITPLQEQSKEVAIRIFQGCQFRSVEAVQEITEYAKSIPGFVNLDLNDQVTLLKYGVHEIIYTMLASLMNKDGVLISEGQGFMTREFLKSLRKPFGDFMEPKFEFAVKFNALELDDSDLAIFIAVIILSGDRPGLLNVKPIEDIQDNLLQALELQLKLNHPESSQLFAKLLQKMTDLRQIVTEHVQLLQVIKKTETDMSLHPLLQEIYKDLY
Procedure, shortened: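 GeneBLAzer PPARg UAS-bla HEK293H cells, 5 h post-plating, exposed to compounds 17 h at 37C. LiveBLAzer B/G FRET substrate added for 1 h at room temperature; beta-lactamase reporter read by fluorescence intensity.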

[10] = target: Peroxisome proliferator-activated receptor gamma (Homo sapiens) (UniProt P37231); test: qHTS assay to identify small molecule agonists of the peroxisome proliferator-activated receptor gamma (PPARg) signaling pathway (AID 743094; active = well fitted activation curve with a large enough effect in the signal ratio in the repeat runs, not every such curve was filed as active; the % refers to the signal ratio)
Procedure, shortened: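 Compounds dissolved in DMSO were added to PPARg UAS-bla HEK293H cells for 17 h at 37C, and reporter expression was quantified by fluorescence intensity after 1 h with LiveBLAzer B/G FRET substrate.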
% is set by controls: 0 for no effect and ±100 for the full control effect.

N[C@@H](Cc1ccc(Oc2cc(I)c(O)c(I)c2)c(I)c1)C(=O)O
inactive: Potency [1] | Potency [2] | Potency [3] | Potency [4] | Potency [5] | Potency [6] | Potency [7] | Potency [8]

Oc1ccc2c3c1O[C@H]1[C@@H](O)C=C[C@H]4[C@@H](C2)NCC[C@@]341
inactive: Potency [1] | Potency [2] | Potency [3] | Potency [4] | Potency [6] | Potency [7]

CC[C@@H](CO)NC(=O)[C@@H]1C=C2c3cccc4[nH]cc(c34)C[C@H]2N(C)C1
inactive: Potency [1] | Potency [2] | Potency [3] | Potency [4] | Potency [5] | Potency [6] | Potency [7]

O=C1CCCCC1Cl (centres undefined)
inactive: Potency [1] | Potency [2] | Potency [3] | Potency [9] | Potency [4] | Potency [6] | Potency [7]

CNC(=O)O/N=C(/CSC)C(C)(C)C
inactive: Potency [1] | Potency [3] | outcome [10] | Potency [9] | Potency [4] | Potency [5] | Potency [6] | Potency [7] | Potency [8]

N[C@@H]1C[C@H]1c1ccccc1
inactive: Potency [1] | Potency [3] | outcome [10] | Potency [9] | Potency [4] | Potency [5] | Potency [6] | Potency [7] | Potency [8]

Brc1c(Br)c(Br)c(Br)c(Br)c1Br
inactive: activity change, negative = cytotoxicity [1] -1.05% [at 8.47 µM] | activation [2] -0.623% [at 8.47 µM] | viability change, negative = cytotoxic [3] 2.59% [at 8.47 µM] | activity change, negative = cytotoxicity [4] -21% [at 5.95 µM, co-treated with 50 nM rosiglitazone] | activation [5] -11.1% [at 8.36 µM] | viability change, negative = cytotoxic [6] -9.94% [at 8.36 µM] | activity change, negative = cytotoxicity [7] -1.06% [at 5.95 µM] | activation [8] -1.19% [at 5.95 µM]

CCC1(CC)C(=O)C=CNC1=O
inactive: Potency [1] | Potency [3] | outcome [10] | Potency [9] | Potency [4] | Potency [5] | Potency [6] | Potency [7] | Potency [8]

CC(C)(C)NC[C@H](O)c1ccc(O)cc1Cl
inactive: Potency [1] | Potency [3] | outcome [10] | Potency [9] | Potency [4] | Potency [5] | Potency [6] | Potency [7] | Potency [8]

N#CC(Br)(Br)C(N)=O
inactive: Potency [1] | Potency [2] | Potency [3] | Potency [4] | Potency [6] | Potency [7] | Potency [8]

Cl/C=C/CCl
inactive: Potency [1] | Potency [3] | outcome [10] | Potency [9] | Potency [4] | Potency [5] | Potency [6] | Potency [7] | Potency [8]

CCCOc1nn(C(=O)NS(=O)(=O)c2ccccc2C(=O)OC)c(=O)n1C
inactive: Potency [1] | Potency [3] | outcome [10] | Potency [9] | Potency [4] | Potency [5] | Potency [6] | Potency [7] | Potency [8]

O=C1CC(=O)NC(=O)N1
inactive: Potency [1] | Potency [2] | Potency [3] | Potency [9] | Potency [4] | Potency [5] | Potency [6] | Potency [7] | Potency [8]

O=P(O)(O)c1ccccc1
inactive: Potency [1] | Potency [2] | Potency [3] | Potency [4] | Potency [5] | Potency [6] | Potency [7] | Potency [8]

C=C(Cl)CCl
inactive: Potency [1] | Potency [3] | outcome [10] | Potency [9] | Potency [4] | Potency [5] | Potency [6] | Potency [7] | Potency [8]

O=C/C=C/c1ccco1
inactive: Potency [1] | Potency [2] | Potency [3] | Potency [4] | Potency [5] | Potency [6] | Potency [7] | Potency [8]

CN1C(=O)COc2c(C(=O)NC3CN4CCC3CC4)cc(Cl)cc21 (centres undefined)
inactive: Potency [1] | Potency [2] | Potency [3] | Potency [9] | Potency [4] | Potency [6] | Potency [7] | Potency [8]

CNC(=O)Oc1cc(C)c(N(C)C)c(C)c1
inactive: Potency [1] | Potency [3] | outcome [10] | Potency [9] | Potency [4] | Potency [5] | Potency [6] | Potency [7]

CC[C@H](O)C(C[C@H](C)N(C)C)(c1ccccc1)c1ccccc1
inactive: Potency [1] | Potency [2] | outcome [10] | Potency [4] | Potency [6] | Potency [7] | Potency [8]

N#CN=C1SCCN1Cc1ccc(Cl)nc1
inactive: Potency [1] | Potency [2] | outcome [10] | Potency [9] | Potency [5] | Potency [6] | Potency [7] | Potency [8]

O=CCCl
inactive: Potency [1] | Potency [3] | outcome [10] | Potency [9] | Potency [4] | Potency [5] | Potency [6] | Potency [7] | Potency [8]

CCCC(C)C1(CC)C(=O)N=C(S)NC1=O (centres undefined)
inactive: Potency [1] | Potency [2] | Potency [3] | Potency [4] | Potency [5] | Potency [6] | Potency [7] | Potency [8]

Cc1ccc(-c2nc3ccc(C)cn3c2CC(=O)N(C)C)cc1
inactive: Potency [1] | Potency [3] | outcome [10] | Potency [9] | Potency [4] | Potency [5] | Potency [6] | Potency [7] | Potency [8]

O=C(NC(O)C(Cl)(Cl)Cl)NC(O)C(Cl)(Cl)Cl (centres undefined)
inactive: Potency [1] | Potency [2] | Potency [3] | Potency [4] | Potency [5] | Potency [6] | Potency [7] | Potency [8]

CCN[C@H](C)Cc1cccc(C(F)(F)F)c1
inactive: Potency [1] | Potency [2] | outcome [10] | Potency [9] | Potency [4] | Potency [6] | Potency [7] | Potency [8]
